Reference: PubChem BioAssay (NCI)
The panel holds about 83,000 compounds, 20% with a hit somewhere; the sample as a whole holds those more often.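 Testing used 96-well plates and a 48-hour single-concentration exposure. Example: -40 means 40% of the starting cells died.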 Unmarked numbers belong to inactive results. The source made the active and inactive calls. The calls were made as follows: active = growth percent below 10; inactive = the rest.

Columns and labels:
Assay in all cases: NCI-60 one-dose screen, 48 h (100 = growth as untreated, 0 = no growth, -100 = all killed)
Conditions in all cases: 10 µM unless noted
[1] = tested on: NCI-H23 lung
[2] = tested on: NCI-H226 lung
[3] = tested on: NCI-H322M lung
[4] = tested on: HOP-62 NSCLC
[5] = tested on: NCI-H522 lung
[6] = tested on: A549/ATCC NSCLC
[7] = tested on: 786-0 renal
[8] = tested on: COLO 205 colon
[9] = tested on: DU-145 prostate
[10] = tested on: K-562 leukemia
[11] = tested on: MALME-3M melanoma
[12] = tested on: MDA-MB-231 breast
[13] = tested on: RXF 393 renal
[14] = tested on: SF-268 CNS
[15] = tested on: SF-295 CNS
[16] = tested on: SF-539 CNS
[17] = tested on: UACC-257 melanoma
[18] = tested on: M14 melanoma
[19] = tested on: HCT-15 colon
[20] = tested on: NCI-H460 lung

Structure (SMILES) | growth [1] | growth [2] | growth [3] | growth [4] | growth [5] | growth [6] | growth [7] | growth [8] | growth [9] | growth [10] | growth [11] | growth [12] | growth [13] | growth [14] | growth [15] | growth [16] | growth [17] | growth [18] | growth [19] | growth [20]
COC(=O)C[C@@H]1CC=CC(=O)/C1=C(O)/C=C/c1ccccc1 | -43.4% (active) | -40.6% (active) | -14.4% (active) | -42.8% (active) | -64.2% (active) | -0.275% (active) | -77.5% (active) | -57.2% (active) | -28.4% (active) | 3.07% (active) | -60% (active) | -63% (active) | -83.6% (active) | 22.3% | -14.6% (active) | -39.1% (active) | -39.3% (active) | -70.2% (active) | -53.9% (active) | –
O=C(Nc1ccc(OCc2nnc(-c3ccccc3)o2)c(F)c1)Nc1ccc(Cl)c(C(F)(F)F)c1 | 8.65% (active) | 59.3% | 28.8% | 13.6% | 13.9% | 11.6% | 53.2% | -46.3% (active) | 10% | 12.9% | 8.78% (active) | 29.3% | 45.9% | 36.2% | – | 36.1% | 28.3% | 23.8% | 11.8% | –
COc1ccc(-c2c(-c3cc(OC)c(OC)c(OC)c3)noc2N)cc1 | 31.1% | 16% | 43.2% | – | -28.9% (active) | 22.3% | 20% | -72% (active) | -3.15% (active) | 11.8% | 67.5% | 17.1% | 26.5% | 23.8% | 8.4% (active) | 19.3% | 77.5% | 15.2% | 28% | 7.26% (active)
O=C(CSCC(=O)N/N=C/c1ccccc1O)N/N=C\c1ccccc1O | 40.8% | 39.4% | 15.7% | 25.3% | – | 38.1% | 5.14% (active) | 17.2% | 37.1% | 10.8% | 2.43% (active) | 42.7% | 44.8% | 28.9% | 35.5% | 25.6% | 25.6% | -4.57% (active) | 22.9% | –
CCN(CC)CCNc1ccc(Cl)cc1Cl | 101% | 108% | 94.9% | 95.8% | 98.5% | 107% | 104% | 108% | 107% | 104% | 106% | 118% | 103% | 101% | 109% | 111% | 95% | 102% | 107% | –
COc1ccc(-c2nnc(COc3ccc(NC(=O)Nc4cc(C(F)(F)F)cc(C(F)(F)F)c4)cc3F)o2)cc1 | -11% (active) | 7.41% (active) | 23.4% | 12.3% | -17.8% (active) | 3.87% (active) | 16.2% | -40.7% (active) | 12.4% | 9.15% (active) | -16.5% (active) | -22.6% (active) | 16.3% | 18.8% | – | 20.3% | 0.873% (active) | – | 10% | –
ClC1=C(Cl)C(Cl)=C(Cl)C1=Cc1ccc(Cl)cc1 | 33.1% | 87.7% | 107% | 47.4% | 27.5% | – | -43% (active) | 13.5% | -75.4% (active) | -0.422% (active) | -2.75% (active) | 14.3% | 20.5% | -69.3% (active) | 34.2% | 91.2% | – | -47.6% (active) | 66.5% | –
COc1ccc(-c2cncn2-c2ccc(-c3nc4cc(OC)c(OC)c(OC)c4s3)cc2)cc1N | 72.9% | 64.5% | 84.1% | 101% | 46% | 47.9% | 55.2% | 46.2% | 92.6% | 41% | 57.9% | 76.4% | 75.8% | 93.1% | 50% | 87.8% | 71.6% | 46.5% | 42.1% | –
CCCCC(C#N)C(N)=O (stereo unspecified) | 105% | 102% | 110% | 99% | 96.7% | – | 96.4% | 124% | 104% | – | 107% | 104% | 121% | 114% | – | 96.9% | – | 104% | 105% | –
